What follows are molecules tested on Caenorhabditis elegans (assay: growth (movement index) relative to DMSO control, secondary screen (log2 fold change); higher = more growth (less anthelmintic activity)). Conditions: 10 µM, 5 days, 20 °C, stage: L1 start.
Description: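 C. elegans growth assay: synchronised L1 larvae (~20 per well) in S-complete medium with HB101 E. coli were grown in 96-well plates with Pathogen Box compound at 10 µM (1% DMSO) for 5 days at 20 °C. Motility/growth was quantified by whole-plate movie imaging (INVAPP/Paragon movement index). The score is the log2 fold change of the median movement of 5 replicate wells (on different plates) relative to DMSO-only wells. The secondary screen retested the top 20 hits with the same library material (n = 5, 10 µM).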

Structure (SMILES)	growth (log2)
CCOC(=O)NC(=O)c1ccsc1NC(=O)c1nc2ccccc2s1	-1.05
CC(C)n1ncc2c(C(=O)NCC(c3cccs3)N3CCOCC3)cc(-c3ccccc3)nc21 (stereo not drawn)	-8.04
Clc1ccc(-n2cc(COc3ccnc4ccccc34)nn2)cc1	-2.02
O=C(Nc1cccnc1)c1c(O)c2cccc3c2n(c1=O)CC3	-4.82
Nc1ccc(C(=O)Nc2ccc(-c3nc4ccccc4o3)cc2)cc1	-5.41
O=C(c1ccco1)N(CCCn1ccnc1)c1nc2c(Cl)cccc2s1	-3.66
COC(=O)C1=C(C)NC(C)=C(C(=O)OC(C)C)C1c1cccc2nonc12 (stereo not drawn)	-1.42
O=C(Nc1ccc2c(c1)B(O)OC2)c1ccccc1C(F)(F)F	-7.62
CC(C)(C)CN1C(=O)C(c2ccccc2)(c2ccccc2)N=C1N	-5.87
CC(C)n1nc(-c2cc3c(Cl)cccc3[nH]2)c2c(N)ncnc21	-1.13
Cc1cc(C(=O)Nc2ccc(-c3ccccc3)cc2)no1	-6.92
O=C(Nc1nc(-c2ccccn2)cs1)C1CC1c1ccccc1F (stereo not drawn)	-0.836
COC(=O)Nc1nc2cc(C(=O)c3ccccc3)ccc2[nH]1	-5.72
CC(C)C(C(=O)Nc1ccc(S(=O)(=O)N(C)C)cc1)c1ccc(Cl)cc1 (stereo not drawn)	-2.66
CC(=O)OCC1OC([S-])C(OC(C)=O)C(OC(C)=O)C1OC(C)=O.CCP(CC)CC.[Au+] (stereo not drawn)	-7.16
O=C(Nc1ccc(F)c(-c2nc3cc(-c4ccccc4)cnc3[nH]2)c1)N1CCCC1	-4.01
CN1CCN(c2cc(-c3ccc(F)cc3)nc(-c3ccncc3)n2)CC1	-2.12
CCc1ccc([C@@H]2C[C@H](C(F)(F)F)n3ncc(C(=O)NCc4ccc(OC)cc4)c3N2)cc1	-3.6
